# Bioassay records (PubChem)
# Compounds with a hit are over-represented: about 1.8% of the library has one in this group of screens.
# LYPLA2 counter: counter-screen for PME1 inhibitors: inhibitors of human LYPLA2 | recombinant LYPLA2, FP-Rh probe fluorescence polarization | O95372 | actives 0.38% (n = 320,000) | inhibition, % at 5.9 µM;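 active = inhibition above the screen-wide mean plus 3 SD, limit set per campaign, cut at about 26% in these data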;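 note: 0% = LYPLA2 with DMSO and 100% = wells lacking LYPLA2 enzyme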
# Fam108B inh: blocks mouse Fam108B hydrolase in RBBP9 counter-screen; recombinant Fam108B, FP-Rh probe fluorescence polarization; inhibition, % at 9.51 µM; actives 0.33% (n = 300,000); AID 1947;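 active = inhibition above the screen mean inhibition plus 3 SD, computed separately per campaign, cut at about 18% in these data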;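 note: inhibitors lower polarization as less probe binds the enzyme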
# PAD4 inh: inhibitors of human PAD4; actives 0.41% (n = 330,000); inhibition, % at 6.36 µM; recombinant PAD4, RCA probe fluorescence polarization; AID 485272;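 active = percent inhibition above a cutoff equal to the mean of all tested compounds plus 3 SD, cut at about 15% in these data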;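 note: 0% = PAD4 with RCA probe and DMSO and 100% = probe without PAD4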
# GSTO1 inh: counter-screen for RBBP9 inhibitors: inhibitors of human GSTO1. P78417. recombinant GSTO1, activity-based probe fluorescence polarization. inhibition, % at 5.96 µM. actives 1.1% (n = 300,000). AID 1974;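 active = inhibition above the campaign mean inhibition plus 3 SD, cut at about 35% in these data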;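 note: 0% = GSTO1-1 with DMSO and 100% = wells lacking GSTO1-1 enzyme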
# Target sequence (P78417 whole entry, looked up): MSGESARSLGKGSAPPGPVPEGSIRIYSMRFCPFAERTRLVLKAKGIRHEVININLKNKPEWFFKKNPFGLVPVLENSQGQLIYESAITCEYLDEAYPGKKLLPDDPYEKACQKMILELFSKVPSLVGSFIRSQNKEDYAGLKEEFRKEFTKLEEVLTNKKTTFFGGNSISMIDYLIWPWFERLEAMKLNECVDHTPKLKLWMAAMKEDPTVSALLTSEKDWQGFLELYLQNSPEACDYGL
# LYPLA1 counter: LYPLA1 (human) inhibition in PME1 counter-screen; O75608; recombinant LYPLA1, FP-Rh probe fluorescence polarization; inhibition, % at 5.9 µM; actives 0.16% (n = 320,000); AID 2174;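 active = inhibition above the mean of all tested compounds plus 3 SD, set per campaign, cut at about 14% in these data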;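 note: inhibitors block serine hydrolase probe labeling of LYPLA1 so polarization falls; 0% = enzyme with DMSO and 100% = wells lacking LYPLA1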
# Target sequence (O75608 whole entry, looked up): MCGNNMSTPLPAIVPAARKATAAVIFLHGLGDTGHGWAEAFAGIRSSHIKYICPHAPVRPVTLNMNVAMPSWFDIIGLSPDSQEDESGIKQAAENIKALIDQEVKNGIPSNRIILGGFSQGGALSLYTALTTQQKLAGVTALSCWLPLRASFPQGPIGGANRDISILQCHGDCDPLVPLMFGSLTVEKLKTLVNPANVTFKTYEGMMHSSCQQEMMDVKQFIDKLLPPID
# PME-1 primary: PME-1 (human) inhibition. Q9Y570. actives 0.53% (n = 320,000). recombinant PME-1, FP-Rh probe fluorescence polarization. inhibition, % at 5.9 µM;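 active = inhibition above the campaign mean of all compounds plus 3 SD, cut at about 26% in these data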;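 note: competitive labeling of PME-1 active site by serine hydrolase directed probe; 0% = PME-1 with DMSO and 100% = wells lacking PME-1 enzyme; inhibitors block probe labeling so polarization falls and inhibition rises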
# Fam108b inh conf: Fam108b (mouse) hydrolase inhibition, confirmation assay; AID 1978; inhibition, % at 9.51 µM; recombinant Fam108b, FP-Rh probe fluorescence polarization; shares compounds with Fam108B inh; actives 44% (n = 930);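 active = inhibition above a limit from the primary screen, the mean over all compounds plus 3 SD, cut at about 19% in these data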;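 note: 0% = median of active Fam108b wells and 100% = catalytically dead S170A mutant; inhibitors free the probe so polarization falls as inhibition rises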
# Fam108b inh: inhibits mouse Fam108b in gel-based ABPP; shares compounds with Fam108B inh; recombinant Fam108b, fluorophosphonate probe; inhibition, % at 20 µM; actives 44% (n = 260); in the data active = inhibition above about 40%
# An asterisk follows results filed as active; . = not tested or not shown.
SMILES,LYPLA2 counter,Fam108B inh,PAD4 inh,GSTO1 inh,LYPLA1 counter,PME-1 primary,Fam108b inh conf,others
O=C(NCc1ccccc1)c1sc(=S)n2c1[nH]c(=O)c1ccccc12,5,40*,-5,-71,-3,11,55*,Fam108b inh=0
CCN(CC)S(=O)(=O)c1ccc(Nc2ccc(-c3ccc4c(c3)OCCO4)nn2)cc1,-26,20*,-1,-3,-28,-68,-127,
Cc1[nH]c2ccccc2c1C=NNC(=O)c1cccc(S(=O)(=O)Nc2cccc(C(F)(F)F)c2)c1,.,.,.,.,.,.,.,Fam108b inh=95*
O=C(N/N=C/c1ccc(-c2ccc(S(=O)(=O)Nc3ncccn3)cc2)o1)c1cc2ccccc2cc1O,-21,24*,-4,-3,-9,-3,20*,
COc1ccc(S(=O)(=O)NCC2CCC(C(=O)O)CC2)cc1 (stereo unspecified),-4,-1,3,2,0,-1,.,
COC(=O)C(Nc1ccccc1Cl)(c1cc(C)c(O)c(C)c1)C(F)(F)F (stereo unspecified),2,2,-5,-4,2,1,.,
Cc1ccc(C(=O)N(CC(C)C)c2c(N)n(Cc3ccccc3)c(=O)[nH]c2=O)o1,2,-2,-6,3,0,-6,.,
O=C(COC(=O)c1cccc([N+](=O)[O-])c1)c1ccc2c(c1)OCO2,5,2,-2,11,0,-3,.,
COc1ccc(NC(=O)c2ccc(OC)c(S(=O)(=O)N3CCCCC3C)c2)cn1 (stereo unspecified),2,.,-1,.,-4,2,.,
COc1ccc(O)c(-c2cc(-c3cccc(Br)c3)n[nH]2)c1,-1,18*,-7,-15,1,42*,-3,
Cc1ccc(/C=C\c2nccc3c2[nH]c2ccccc23)cc1,-32,24*,-5,-36,-14,-45,10,
CCOc1cc(C2Nc3cccc4cccc(c34)N2)ccc1O,-17,63*,-17,23,-31,23,24*,
CN(C)C(=O)CCc1ccc2c3c([nH]c2c1)[C@]1(CCC2CCCC2)[C@@H](C(=O)N2CCOCC2)C[C@H](CC(=O)NCCc2ccccn2)C(=O)N1CC3,.,.,1,.,.,.,.,
O=C(O)C1=C[C@H](c2csc3ccccc23)C[C@H](OCc2ccc(CO)cc2)O1,5,32*,-2,1,4,-3,-5,
Oc1nc(Nc2cccc(Cl)c2)sc1/C=C1\C=Nc2ccccc21,-11,34*,-4,-22,-3,49*,33*,Fam108b inh=95*
O=C1Nc2ccc(Br)cc2C12NNc1ccccc1O2 (stereo unspecified),-10,21*,-6,11,-4,38*,12,
CCC(C)(C)C(=O)O[C@H]1C[C@@H](C)C=C2C=C[C@H](C)[C@H](CC[C@@H]3C[C@@H](O)CC(=O)O3)[C@H]21,-4,0,2,1,-2,-9,.,
O=C(O)c1cc(N/N=C/c2c(O)ccc3ccccc23)ccc1Cl,4,19*,7,21,4,31*,19*,
C/C(=N\NC(=O)c1cccc(O)c1)c1cccc(NC(=O)c2ccc(F)cc2)c1,-3,6,7,-5,0,-6,.,
O=[N+]([O-])c1cc(Br)c(O)c(/C=N/Nc2nnnn2-c2cccc3ccccc23)c1,16,40*,-7,-35,5,49*,54*,
Cc1cc(/C=C2\SC(=S)NC2=O)c(C)n1-c1ccccc1,0,7,-9,25,0,0,.,
CCS(=O)(=O)C1=NN2C(=N)/C(=C\c3ccc(OC(=O)c4ccco4)c(OC)c3)C(=O)N=C2S1,0,-5,-6,-6,-5,-5,.,
O=C(Nc1cccc(-c2csc(Nc3ccc(Cl)cc3)n2)c1)c1cccc(C(F)(F)F)c1,-14,27*,0,-8,-22,4,-14,
COc1cccc(NC(=O)/C=C/c2ccc(S(=O)(=O)N3CCOCC3)cc2)c1,5,.,-2,.,-4,-2,.,
CCOC(=O)C1CCN(C2=NC(=O)/C(=C/c3ccc(OC)c(OC)c3)S2)CC1,-2,-3,2,-4,-2,3,.,
SMILES,LYPLA2 counter,Fam108B inh,PAD4 inh,GSTO1 inh,LYPLA1 counter,PME-1 primary,Fam108b inh conf,others
Cc1ccc(C)c(N2N=C(C(=O)Nc3cccc(S(=O)(=O)N4CCCCC4)c3)CCC2=O)c1,1,.,-1,.,0,5,.,
Cc1ccc(NS(=O)(=O)c2ccc(N3CCN(c4ccc(O)cc4)CC3)c([N+](=O)[O-])c2)c(C)c1,12,21*,-1,2,-5,23,9,
COc1cc2cc(C(=O)NN=Cc3ccccc3Cl)[nH]c2cc1OC,.,.,.,.,.,.,.,Fam108b inh=50*
Cc1cc(-c2nnc(SCC(=O)Nc3ccc(C)c(C)c3)n2N)n[nH]1,-4,3,-1,0,-3,5,.,
Cc1cc(NC(=O)c2cccc(S(=O)(=O)N3c4ccccc4CC3C)c2)no1 (stereo unspecified),4,-2,3,0,-4,1,.,
CCN(CC)c1ccc(/C=N/Nc2nc3ccccc3[nH]2)c(O)c1,7,21*,-11,-22,-4,7,19*,
COCCCNC(=O)C[C@H]1C[C@H](C(=O)N(C(C)C)C(C)C)[C@@]2(C)c3[nH]c4cc(CCC(=O)N(C)C)ccc4c3CCN2C1=O,.,.,-2,.,.,.,.,
CCOC(=O)c1sc(NC(=O)c2cccc(S(=O)(=O)N3c4ccccc4CC3C)c2)cc1C (stereo unspecified),-3,43*,2,-9,-18,33*,21*,
COCCS(=O)(=O)N(Cc1ccc(Br)cc1)[C@@H](C)C(=O)OC,.,.,-4,.,.,.,.,
COc1ccc(Nc2nc3ccccc3nc2NS(=O)(=O)c2cccs2)c(OC)c1,-9,23*,-3,5,0,0,13,
C/C(=N\OCc1nc2ccccc2c(=O)n1/N=C/c1cc(C)cc([N+](=O)[O-])c1O)c1ccccc1,-17,24*,2,32,-15,-5,17,
COc1cc(/C=N/NC(=O)c2ccc(CSc3nc4ccccc4[nH]3)cc2)ccc1O,-27,24*,-6,-49,-31,-32,2,
COc1ccccc1-c1noc(CCCC(=O)NC2CCCCC2)n1,-6,-4,0,5,0,-1,.,
Cc1ccc(C(=O)NC(=S)Nc2ccc3c(c2)OCCO3)c(C)c1,6,26*,-7,-5,1,5,-4,
O=C(CN1C(=O)NC2(CCCC2)C1=O)Nc1cc(C(F)(F)F)ccc1N1CCCCC1,2,1,-3,2,0,-1,.,
Cc1nc2ccccc2c(=O)n1/N=C/c1ccccc1O,4,-1,4,-1,-2,-16,.,
CCOc1ccc2[nH]c(C(=O)N/N=C/c3ccccc3OC)cc2c1,-11,21*,-1,-23,-3,-1,-14,
CCc1cc2ccccc2nc1Cl,0,0,1,0,3,-1,.,
COc1ccc(OC)c(/C=C2\S/C(=N/NC(=O)c3ccc4ccccc4c3)NC2=O)c1,1,32*,1,24,-2,23,15,
O=[N+]([O-])c1cc(Cl)cc(C=NNC(=S)Nc2cc(S(=O)(=O)N3CCOCC3)ccc2Cl)c1O,.,.,.,.,.,.,.,Fam108b inh=0
